Results: PubChem BioAssay (NCATS)
Inconclusive results are not listed. Activity calls are given as the source filed them. The call rests on the fitted dose curve; in most records, active means well fitted inhibition curve with a large enough effect; inconclusive means small, poorly fitted or top-dose-only effect; inactive means flat fitted curve, though single readings scatter.

What follows are molecules tested against Luciferin 4-monooxygenase (Photinus pyralis) (UniProt P08659) (assay: Biochemical firefly luciferase enzyme assay for NPC (AID 624030; further: nearly all actives have a fitted effect of over 70% in size;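 on activity change, negative = inhibition: 0% = DMSO and -100% = full luciferase inhibition by PTC124 control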)). Settings: purified P. pyralis luciferase, luminescence, 5 min; series mostly up to 58.6 µM; activity change, negative = inhibition: at the top concentration.
Chain of Luciferin 4-monooxygenase (Photinus pyralis) (P08659 whole entry, looked up): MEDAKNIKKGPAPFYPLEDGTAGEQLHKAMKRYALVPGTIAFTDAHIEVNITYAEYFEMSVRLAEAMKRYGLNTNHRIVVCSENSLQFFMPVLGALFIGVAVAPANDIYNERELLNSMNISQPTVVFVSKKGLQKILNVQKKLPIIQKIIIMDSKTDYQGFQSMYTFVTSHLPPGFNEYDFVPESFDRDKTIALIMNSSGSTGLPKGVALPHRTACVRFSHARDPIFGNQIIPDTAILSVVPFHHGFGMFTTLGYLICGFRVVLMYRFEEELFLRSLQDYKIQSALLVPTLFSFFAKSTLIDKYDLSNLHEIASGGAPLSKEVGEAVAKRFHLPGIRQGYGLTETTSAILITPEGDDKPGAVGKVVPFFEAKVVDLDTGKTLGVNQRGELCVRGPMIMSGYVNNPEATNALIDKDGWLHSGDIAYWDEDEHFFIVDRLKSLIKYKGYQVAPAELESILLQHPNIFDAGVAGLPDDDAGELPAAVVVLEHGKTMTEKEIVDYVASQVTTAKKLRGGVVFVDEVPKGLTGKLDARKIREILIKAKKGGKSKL
Source text: Charcot-Marie-Tooth-Association [CMTA] National Center for Advancing Translational Sciences [NCATS] Charcot-Marie-Tooth (CMT) disease was first characterized by Jean-Martin Charcot and Pierre Marie in France and, independently, by Howard Henry Tooth in England in 1886. CMT is one of the most common inherited neurological diseases, affecting approximately 1 in 2,500 Americans. […] The most prevalent type of CMT is known as CMT1A and caused by a duplication of the PMP22 gene which leads to over-expression of this protein. PMP22 is a glycosylated intrinsic membrane protein accounting for 2-5% of the myelin protein content, and its over-expression results in demyelination and subsequently axonal loss. A pair of cellular transcription-based assays was developed in the S16 rat Schwann cell lines (Hai, M., et al., 2002) stably transfected with orthogonal reporters - firefly luciferase (Fluc) and beta-lactamase (beta-Lac) - whose expression is driven by an intronic regulatory element of the PMP22 gene (Jones, E.A., et al., 2011) to recapitulate endogenous expression of PMP22. A comprehensive library of approved drugs, the NCGC Pharmaceutical Collection (Huang, R., et al., 2011), was screened in the cross-validating platform of the orthogonal reporter assays to identify drug modulators inhibitory towards PMP22 expression. A set of counter-screens was devised to address non-specific activity of the library. An ATP-dependent CellTiter-Glo assay (developed by Promega Corp) was utilized to control cell viability. In addition, biochemical Fluc enzyme assay was performed to assess direct inhibition of the Fluc enzymatic activity. References Hai, M., Muja, N., DeVries, G.H., Quarles, R.H. and Patel, P.I. Comparative analysis of Schwann cell lines as model systems for myelin gene transcription studies. J Neurosci Res, 2002. 69(4): pp 497-508 Huang, R., Southall, N., Wang, Y., Yasgar A., Shinn P., Jadhav, A. , Nguyen, D.-T. and Austin, C.P., The NCGC pharmaceutical collection: a comprehensive resource of clinically approved drugs enabling repurposing and chemical genomics. Sci Transl Med, 2011. 3(80): p. 80ps16.
Compounds were transferred to the plates in 23nl, and one microliter/well luciferase enzyme-buffer solution (10 nM P. pyralis luciferase and 50 mM Tris Acetate final concentrations) was dispensed yielding a final reaction volume of […]. Luciferase luminescence was measured by a ViewLux plate reader within 5 minutes of enzyme-buffer addition. The % activity was determined by normalizing to the average readings of PTC124 (a positive control) relative to DMSO (0% Activity). The concentration-effect curves were then classified based on curve quality (r2), response magnitude and degree of measured activity.
Potency means the concentration at half of the fitted maximal effect.

Row | Compound | activity change, negative = inhibition | Potency
1 | CC(C)CCON=O | -1.6% (inactive) | 
2 | Oc1cccc[c]1[Hg][Cl] |  | 10.2 µM (active)
3 | c1cc2c(c(NC3=NCCN3)c1)CCCC2 | 0.418% (inactive) | 
4 | c1csc(C2(N3CCCCC3)CCCCC2)c1 | -17.8% (inactive) | 
5 | ClC1C(Cl)C(Cl)C(Cl)C(Cl)C1Cl (stereo not given) | 0.876% (inactive) | 
6 | ClC=C(Cl)Cl | -0.0013% (inactive) | 
7 | [Cl-].[Cl-].[Hg+2] |  | 12.8 µM (active)
8 | O=C(NCNC(=O)NC1C(=O)NC(=O)N1CO)NC1C(=O)NC(=O)N1CO (stereo not given) | 0.406% (inactive) | 
9 | [Cl][Pt][Cl] | -2.15% (inactive) | 
10 | C#CC(C)(O)CC (stereo not given) | 1.99% (inactive) | 
11 | C=CCC1(C(C)CCC)C(=O)N=C(S)NC1=O (stereo not given) | 19% (inactive) | 
12 | CCC1(c2ccccc2)C(=O)NC(=O)N(C)C1=O (stereo not given) | 0.667% (inactive) | 
13 | CCC1(c2ccccc2)C(=O)NC(=O)NC1=O | 0.523% (inactive) | 
14 | CCC1(C)CC(=O)NC(=O)C1 | 8.46% [at 24.9 µM] (inactive) | 
15 | c1ccc(C2(N3CCCC3)CCCCC2)cc1 | -15.9% (inactive) | 
16 | CCCCCCCCCC(=O)O[C@H]1CC[C@H]2[C@@H]3CCC4=CC(=O)CC[C@]4(C)[C@H]3CC[C@]12C | -0.96% (inactive) | 
17 | Cn1sc(Cl)cc1=O | 2.95% (inactive) | 
18 | CCOP(=O)(OCC)O/C(=C/Cl)c1ccc(Cl)cc1Cl | -3.08% (inactive) | 
19 | CCCCNCC(O)c1ccc(O)cc1 (stereo not given) | 2.61% (inactive) | 
20 | Clc1ccc(C2(Cn3cncn3)OCCO2)c(Cl)c1 | -3.84% (inactive) | 

Row | Compound | activity change, negative = inhibition | Potency
21 | O=S(=O)(O)c1cc(O)ccc1O | 2.12% [at 24.9 µM] (inactive) | 
22 | CCCCCl | 17.8% (inactive) | 
23 | CN1CCCC(=C(c2cccs2)c2cccs2)C1 | -1.5% (inactive) | 
24 | c1ccc2cc(CC3=NCCN3)ccc2c1 | -0.788% (inactive) | 
25 | ClCC1CO1 (stereo not given) | 0.549% (inactive) | 
26 | CCC1(c2ccccc2)C(=O)NC(=O)N(C(=O)c2ccccc2)C1=O (stereo not given) | -1.73% (inactive) | 
27 | CC[N+](C)(CC)CCOC(=O)C(O)(c1ccccc1)c1ccccc1 | 3.34% (inactive) | 
28 | C[C@H]1CCC[C@H](O)CCCCCc2cc(O)cc(O)c2C(=O)O1 | -7.11% (inactive) | 
29 | C/C(=C\c1csc(C)n1)[C@@H]1C[C@@H]2O[C@]2(C)CCC[C@H](C)[C@H](O)[C@@H](C)C(=O)C(C)(C)[C@@H](O)CC(=O)O1 | -3.21% (inactive) | 
30 | CCC(=O)O[C@@](Cc1ccccc1)(c1ccccc1)[C@@H](C)CN(C)C | -0.6% [at 24.9 µM] (inactive) | 
31 | O=C1CN(O)C(c2ccccc2)=c2cc(Cl)ccc2=N1 | -2.51% (inactive) | 
32 | O=C1CC[C@@]2(O)C3Cc4ccc(O)c5c4C2(CCN3CC2CC2)[C@H]1O5 (stereo not given in full) | 0.965% (inactive) | 
33 | Cc1ccccc1-n1c(C)nc2ccccc2c1=O | -5.12% [at 123 µM] (inactive) | 
34 | CCC(C)(S(=O)(=O)CC)S(=O)(=O)CC | -3.13% (inactive) | 
35 | COC1=CC=C2[C@H]3Cc4ccc(OC)c5c4[C@@]2(CCN3C)[C@H]1O5 | -0.648% [at 24.9 µM] (inactive) | 
36 | O=C/C=C/c1ccccc1 | -13.4% (inactive) | 
37 | CC(=O)OO | -0.668% (inactive) | 
38 | CC(C)(O)C1C2OC(=O)C1C1(O)CC3OC34C(=O)OC2C14C (stereo not given) | -0.039% (inactive) | 
39 | C[N+]1(C)C2CCC1CC(OC(=O)c1c[nH]c3ccccc13)C2 (stereo not given) | 1.38% (inactive) | 
40 | CCCC(=O)OC(C(Cl)(Cl)Cl)P(=O)(OC)OC (stereo not given) | -0.683% (inactive) | 
